The supplement of paper PMC6555819

Columns and labels:
Experiment in all cases: PBM binding z-score (relative to random genomic background probes); higher = stronger binding; sequences stand for … in GC…GCGATTGACAGCGTAGAATGAAGG
[1] = system: RARb homodimer (NR concentration 270 nM)
How it was run: (§1)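 Scanned fluorescence from custom Agilent 4×180K protein-binding microarrays was regression-normalized. Binding z-scores use random background probes as reference. Ligand-free nuclear receptor dimers were incubated on the arrays for 1 h and detected with antibodies against each partner (one per run).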

[2] = system: RARg:RXRa (NR concentration 270 nM, RXRa partner concentration 90 nM)
How it was run: as §1

[3] = system: RARg homodimer (NR concentration 270 nM)
How it was run: as §1

[4] = system: RXRa DBDmut IVT, anti-RXR (DBD mutation: RXRa K156A/R161A, NR concentration 90 nM)
How it was run: as §1

[5] = system: RXRa homodimer (NR concentration 180 nM)
How it was run: as §1

[6] = system: THRa:RXRa (NR concentration 90 nM, RXRa partner concentration 90 nM)
How it was run: as §1

[7] = system: THRa homodimer (NR concentration 90 nM)
How it was run: as §1

[8] = system: VDR:RXRa (NR concentration 270 nM, RXRa partner concentration 90 nM)
How it was run: as §1

[9] = system: VDR homodimer (NR concentration 270 nM)
How it was run: as §1

Sequence	PBM binding z-score [1]	PBM binding z-score [2]	PBM binding z-score [3]	PBM binding z-score [4]	PBM binding z-score [5]	PBM binding z-score [6]	PBM binding z-score [7]	PBM binding z-score [8]	PBM binding z-score [9]
ACTCGCAGGACAAAGGTCAGAGCTACGCCAGTGA	4.26	5.2	5.21	0.845	5.45	3.03	0.0955	2.77	0.474
TCAGACAGGTGAAGGTAACCCAGGTACGCAGTCG	1.25	0.745	0.803	0.992	1.29	1.48	0.57	0.641	0.454
GCGACTGGGGCAAAGCAGGTTCCCATAAGGTTGG	0.109	-0.179	0.0897	-0.512	-0.314	1.38	-0.261	-0.543	-0.513
AGTCAAAGTCCACTAGGTAACGTAAGATTCAGCT	0.615	0.39	0.85	0.801	-0.0426	0.284	0.284	-0.0687	-0.159
ATCTCGAGGTAAAAGTTCAGTGAATCCCGAGGAT	2.35	2.35	1.86	0.47	2.58	1.99	0.159	1.7	0.883
TCATATAGGTAAAGGTGAGAGTCGAACGATATGA	1.28	1.29	1.33	0.713	1.64	0.888	-0.508	0.633	-0.128
CCTCGGAGGACAACAGGAAGTCAGAGCTGCCAGA	0.0796	0.396	1.06	0.139	-0.479	0.205	-0.14	-0.718	-0.542
GCTAGCAGGCCATATGGGTCACTCAATGACGGGC	1.78	1.54	1.39	-0.402	1.43	1	-0.658	0.951	-0.276
TAGCCAAGGTCATTGGGCCAGTATAGTACGCATC	4.21	5.55	5.5	3.08	5.46	4.06	2.04	4.87	3.47
GATACAGGGTCTGCTAGAGGCCAGAGTATGGAAA	0.393	0.857	0.279	-0.877	-0.0451	-0.093	-0.687	-0.492	-0.39
CAAACTAGGTCACCGGAAGGTCAAAGGCCGCATG	5.41	8.42	7.47	1.23	6.36	4.56	2.79	5.88	2.8
TCAGACAGGTGCAGGTAACTCAGGTACGCAGTCG	-0.182	-0.0126	-0.0497	0.956	0.745	0.824	0.0725	0.362	0.478
CCGACTGTGGCAAGGTTACCATAACGCACAGCCA	1.13	0.293	0.461	0.0244	0.97	1.2	0.526	0.0735	0.243
AGTCAAAGTTCATCTCGGTAACGTAAGATATGCT	3.93	5.53	6.02	4.57	4.35	2.58	-0.318	4.8	4.92
CCGACTGGGGCATAGGTTACCATACTCAGTACGA	0.786	0.922	0.833	-0.223	1.03	0.28	-0.456	-0.0526	-0.332
GGGACTGGGGCATCAGCAGGTTACCATAACTTAA	1.91	1.51	1.03	-0.52	0.556	1.66	1.46	0.674	0.605
GATACAGGGTCAGCTAGAGCCCAGAGTATGGAAA	2.3	4.4	4.33	1.25	4.08	2.43	0.0746	2.26	0.264
ACTAGCAGGCCAAGTATGGGTCACTCAAACAAAG	2.24	2.53	1.63	-0.279	1.11	0.976	-0.26	0.573	0.0355
GCTAATTGGTCAGTAAAAGGTCACACACCGGTCG	5.34	5.37	4.52	0.816	5.27	3.88	2.1	4.07	2.14
AATACTGGGTCACTAGGCCAGAGTAGGTACGAAT	2.47	2.99	3.54	0.506	2.37	1.81	0.283	1.47	0.859
CATACAGGGTCAGCTAGGCCAGACTAGGGACGGC	3.19	4.5	4.67	1.37	3.99	3.16	1.06	3.86	1.2
AGAACGAGGGCACGCTGAGTTGATAGCTGAGTAG	1.13	2.07	2.06	2.15	1.37	1.92	-0.0647	2.04	1.7
AAAATGAGGTTATACGTAGATCAGGGAAGAAAGT	0.619	1.88	1.14	1.93	2.37	2.24	0.727	1.65	1.13
GCTTGGAGATCAAGGTTAAGAAAGACTAAGCTAA	0.301	0.332	0.139	-0.28	1	1.16	-0.468	0.128	0.0219
TCTATTAGTTGAAGGACAACCGACGAGTCCGTTT	0.756	0.368	0.728	2.05	0.435	0.552	0.684	1.23	1.62
TGAATGCGGTTAAAGATCAGGGAACGTGGCGTCG	-0.707	-0.0436	-0.136	-0.853	0.338	-0.164	-0.454	-0.54	-0.55

Sequence	PBM binding z-score [1]	PBM binding z-score [2]	PBM binding z-score [3]	PBM binding z-score [4]	PBM binding z-score [5]	PBM binding z-score [6]	PBM binding z-score [7]	PBM binding z-score [8]	PBM binding z-score [9]
GCTAGTTGGTCAGTAAAAGGTCTCACACCGGTCG	1.45	0.572	0.449	-0.133	0.172	0.0932	0.0808	-0.141	-0.174
CAAACTAGGTCACCGGAAGGTCAAAGTACGCATG	5.73	8.48	7.65	2.43	6.46	4.8	3.25	6.17	3.52
ACAGACAGGTGATTAAGGTAACTCAGGCTATCAT	0.49	0.29	0.554	0.282	0.366	2.77	1.93	0.713	0.0908
TCTTGTAGATCAAAGTTTAAGAAAGCCGAAGCCT	0.469	0.16	0.307	1.22	0.561	0.0453	-0.571	0.555	-0.214
CGAACTAGGTCACAACAGGACAGTGAAGGATGAT	3.02	4.09	4.79	1.63	2.91	4.09	1.16	2.16	0.27
TTACCAAGGTGAGCTGAGGCCGTTGATCCAACTC	0.505	-0.177	-0.0104	-0.748	-0.163	3.6	0.533	0.537	-0.339
GATACCGGGTCAGCTAGAGGCCAGAGTATGGAAA	2.63	5.9	3.71	-0.115	2.83	2.64	0.0916	2.26	-0.166
TCTAGCAGGCCAGAAGGTCACTCAAGAGGTACGG	3.87	3.95	3.46	0.459	3.15	2.28	0.225	2.16	1
TCTATCAGTTGAAGGGCAACCGACGAGTCCGTTT	1.44	0.695	0.748	1.11	0.849	0.16	0.0373	1.07	1.44
CGAACTAGGTCATAACAGGACAGTGAAGGATGAT	2.36	3.28	3.91	1.66	2.37	4.04	0.443	1.89	0.892
CCAGACAGGTTAAAGGTAACTCAGTCTGGTACGC	1.09	2.24	1.28	0.388	3.23	1.37	-0.0486	1.62	0.276
TATACAGGCTCAAAGGCCAGAGTACGAATGTCGA	0.737	0.637	0.897	-0.662	0.521	-0.176	-0.638		0.383
AGAACGAGGGCACGCTGAGTTGAAAGCAGAGTAG	1.16	2.34	2.15	2	1.46	2.13	-0.233	2.29	0.663
TAGCCTAGGTCAATGGGCCAGTATAGTACGCATC	3.07	3.64	4.52	0.537	2.12	2.16	0.256	1.1	0.391
TAGCCTAGGTCATTCACGGGCCAGTATAGAAAGC	2.73	4.9	4.23	1.96	2.7	2.91	0.437	2.28	1.43
CCTAGCAGGCCAGGCTCACTCAAGCATTTCGCTT	-0.944	-0.644	-0.705	0.0454	-0.649	-0.789	-0.705	-0.772	-0.911
CAAACTAGGTAACCGGAAGGTCAAAGTCCGCATG	4.17	4.35	3.57	0.531	3.79	3.26	1.44	3.35	2.22
TCTTGTAGATCAAAGGTTATGAAAGCCGAAGCCT	1.25	1.65	0.684	0.966	3.08	1.46	-0.27	1.25	0.204
CCTTACGGGTCAAGTTTATAGCACGGGTGGTACG	3.32	5.13	4.78	2.07	5.03	2.56	0.164	3.9	3.09
ATCGAAAGGTCGAAGATGAGTATACCCACCCGAA	2.11	3.48	3.4	1.35	3.68	1.56	-0.0753	2.36	0.844
CGTCCAAGGTCAGAGAGGGCAGTGAATGCCGAGT	4.41	4.86	5.33	3.24	3.8	3.96	1.86	6.5	3.51
CCAGACAGCTGAGAAGGTAACTCAGCCTCGATTA	-0.378	-0.436	-0.0751	-0.0865	-0.206	-0.157	-0.306	-0.312	-0.494
TCTACTAGTTGAAGGGCAACCGACGAGTCCGTTT	0.815	0.16	0.311	1.11	0.353	-0.216	-0.254	0.635	0.707
CCTTACGGGTCACTCCAGGTTATAGCGTCGGAGT	2.85	4.55	4.23	1.41	4.06	5.06	0.469	4.14	1.5
CGTCAAAGTTAAACTAAGGTAACGTAAAGCACGC	0.585	0.536	0.659	0.0253	0.521	4.04	1.78	0.371	0.399
TCGAGTAGGTTACCCATGGGGCATTCAGCTTTCT	0.802	1.61	0.414	0.106	0.689	0.2	-0.507	-0.0423	-0.557
